Bioassay records deposited in PubChem by National Center for Advancing Translational Sciences (NCATS).
TDP1 inh – blocks human tyrosyl-DNA phosphodiesterase 1. 350,000 tested, 0.28% active. Potency, µM (doses to about 130 µM), hits mostly inhibitors. Q9NUW8. recombinant TDP1, AlphaScreen DNA substrate cleavage. AID 485290; further: nearly all actives have a fitted effect of over 40% in size
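AlphaScreen read-out: signal falls as enzyme removes the 3' tyrosine-FITC from a 5'-biotinylated DNA oligo (15 nM, 5 min, RT). Enzyme was E. coli-made recombinant Tdp1 at 1 nM, exposed to compound for 15 min beforehand; beads 10 ug/ml, 10 min.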
DT40 TDP1 no CPT – qHTS for Inhibitors of human tyrosyl-DNA phosphodiesterase 1 (TDP1): qHTS in cells in absence of CPT. DT40 Tdp1-/- hTDP1 cells, no CPT, ATP luminescence, 48 h. Potency, µM (highest dose often 46.2 µM), most hits filed as inhibitors. 420,000 tested, 15% active; further: nearly all actives have a fitted effect of over 55% in size
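Luminescent ATP content (CellTiter-Glo) served as the growth readout. Knockout chicken DT40 cells expressing human TDP1 were exposed to compounds without camptothecin for a minimum 48 hr at 37 °C.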
VDR inh – inhibitors of human vitamin D receptor. VDR-SRC2-3 peptide fluorescence polarization, 2 h. Potency, µM, usual class: inhibitors. 400,000 tested, 0.93% active. AID 504847
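Fluorescence polarization assay of small-molecule disruption of VDR binding to coregulator peptide SRC2-3. Compounds and controls pin-transferred, then read after 2 h incubation at ambient room temperature.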
GCN5L2 inh – inhibitors of human GCN5L2 histone acetyltransferase | Q92830 | GCN5L2 HAT assay, ThioGlo1 CoA-SH fluorescence | Potency, µM (highest dose often 58.9 µM), actives largely listed as inhibitors | 390,000 tested, 0.21% active
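Preincubate 20nM GCN5L2 with compound 15 min, RT → add 50uM ThioGlo1 + 75uM H3(1-25) + 70uM acetyl-CoA → read fluorescence 0 and 20 min. Primary qHTS; fluorescent artifacts likely.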
PLK1 PBD block – blocks phosphopeptide binding to human PLK1 polo-box domain; Plk1 PBD binding of FITC phosphopeptide, fluorescence polarization; Potency, µM, usual class: inhibitors; 360,000 tested, 2.8% active; AID 720504; further: series mostly up to about 57 µM; nearly all actives have a fitted effect of over 65% in size
TDP1 cell CPT – growth inhibition of DT40 Tdp1-/-;hTDP1 cells with camptothecin (screen for TDP1 inhibitors) | chicken DT40 Tdp1-/-;hTDP1 cells + 20 nM CPT, ATP luminescence, 48 h | Potency, µM (doses to about 46.2 µM), actives largely listed as inhibitors | 420,000 tested, 12% active | AID 686979; further: nearly all actives have a fitted effect of over 55% in size
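Chicken DT40 Tdp1-/- cells stably complemented with human TDP1 were seeded at 400 cells/well in medium containing 20 nM camptothecin, exposed to pin-transferred compounds, and grown at 37 °C for at least 48 hr. Viability was read as ATP luminescence.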
A number is an active result; . = inactive; ? = inconclusive; / = no result given; ! = not confirmed by another sample; [ ] = another dose, or the depositor's remark. Rows were chosen to be rich in hits. Some 18% of all compounds tested hit in one or more screens of this group. The call rests on the fitted dose curve; in most records, active means well fitted curve in the direction sought with a large enough effect; inconclusive means small, poorly fitted or top-dose-only effect, or another doubt; inactive means no such curve, though single readings can be large; an effect the other way counts as inactive or inconclusive.

SMILES	TDP1 inh	DT40 TDP1 no CPT	VDR inh	GCN5L2 inh	PLK1 PBD block	TDP1 cell CPT
C[C@@H]1C[C@@H]2[C@H]([C@H]3C=C(COC(=O)c4ccccc4)[C@@H](O)[C@]4(O)[C@@H](O)C(OC(=O)c5ccccc5)=C[C@@]14C3=O)C2(C)C	.	/	.	.	/	/
O=[N+]([O-])/C=C/c1ccc2c(c1)OCO2	/	/	7.08µM	.	/	/
CC[C@@H]1CN2CCc3cc(OC)c(OC)cc3[C@@H]2C[C@@H]1C[C@H]1NCCc2cc(OC)c(OC)cc21	.	0.0335µM	.	.[0.501 µM]	/	.
NC(N)=NN=C(/C=C/c1ccc([N+](=O)[O-])o1)/C=C/c1ccc([N+](=O)[O-])o1	/	3µM	?	.	/	3µM
CCCNC1=C(C)C(=O)C2=C(C1=O)C(COC(N)=O)[C@]1(OC)C3NC3CN21 (stereo not given in full)	.	0.26µM	.	.	.	?
CCCCCCCCCCCCCCCC(=O)O[C@@H]1[C@@H](O)[C@@H](O)[C@@H]([C@H](NC(=O)[C@@H]2C[C@@H](CCC)CN2C)[C@H](C)Cl)O[C@@H]1SC	/	?	/	/	/	24µM
COc1cccc(NC(=O)C2CCN(c3nnc(C)c4c(C)n(-c5ccccc5)nc34)CC2)c1	.	23µM	.	.	/	?
O=C(Cn1c(=O)n(Cc2ccccc2)c(=O)c2sc3ccccc3c21)NCc1ccccc1Cl	.	?	.	.	/	.
Nc1ncnc2c1ncn2[C@@H]1O[C@H](COP(=O)(O)CP(=O)(O)O)[C@@H](O)[C@H]1O	.	?	.	.	.	4.1µM
O=C(OCc1ccccc1)N1CCC2CC1c1cc(N3Cc4ccccc4-n4nncc4C3)ccc12 (stereo not given)	/	5.8µM	/	/	.	7.3µM
COC1CC(=C(c2cccs2)c2cccs2)C[N+](C)(C)C1 (stereo not given)	/	?	.	.	/	?
OCCN(CC#CC(O)(c1ccccc1)C1CCCC1)CCO (stereo not given)	.	.	.	.	.	.
CC(C)(c1ccc(OCC2CO2)cc1)c1ccc(OCC2CO2)cc1 (stereo not given)	.	6.5µM	?	.	/	6.5µM
CC(=O)Oc1c2c(c(CC=C(C)C)c3c1C(=O)C1=CC4CC5C(C)(C)OC(C/C=C(\C)C(=O)O)(C4=O)[C@]15O3)OC(C)(CCC=C(C)C)C=C2 (stereo not given in full)	.	0.92µM	1.26µM	15.8µM	/	0.82µM
Cc1ccc(CCNC(=O)Cn2nc(C)c3c(C)n(-c4ccc(C)cc4)nc3c2=O)cc1	.	?	.	.	/	23µM
O=c1c2ccccc2[nH]c(=S)n1-c1ccc2c(c1)OCCO2	/	.	.	.	.	.
O=C(C1CCCN(S(=O)(=O)c2cccc3nsnc23)C1)N1CCC2(CC1)OCCO2 (stereo not given)	.	.	.	.	.	.
O=C(Oc1c(Cl)cc(Cl)c2ccccc12)N1CCCCC1	.	?	.	.	.	?
CCCCCCCCCCCOC(=O)c1ccccc1C(=O)OCCCCCCCCCCC	.	/	/	/	/	/
C[C@]12CC[C@H](OS(=O)(=O)O)CC1=CCC1C2CC[C@]2(C)C(=O)CC[C@@H]12 (stereo not given in full)	.	/	?	.	/	/
C=CCNC(=S)Nc1ccc(OC(=O)Nc2ccc(Cl)c(Cl)c2)cc1	/	?	.	.	9.5µM	?
CNC(=O)Oc1ccc(N(C)C)cc1C(C)C	.	.	.	.	.	.
O=c1[nH]c(=O)n(-c2ccc(Cl)cc2)c(O)c1C=Nc1ccc(S(=O)(=O)Nc2nccs2)cc1	.	.	.	.	.	.
C(=C\c1ccccc1)/CN1CCN(CCOC(c2ccccc2)c2ccccc2)CC1	.	4.6µM	.	.	/	3.7µM
COC(=O)C1=C(c2ccc(-c3ccccc3)c(F)c2)C[C@@H]2CC[C@H]1N2C(=O)N1CCCCC1	.	1.3µM	.	.	.	2.3µM
Cc1ccccc1CN1CCN(c2ccc(Cl)cc2)CC1	.	?	.	.	.	.
COC(=O)C1=C(c2ccc(F)cc2OCc2ccccc2)C[C@@H]2CC[C@H]1N2C(=O)NCc1ccccc1Br	.	16µM	.	.	.	?
O=C(O)[C@H]1[C@H]2CN[C@H](C(=O)O)[C@H]21	.	.	.	.	/	.
Nc1ncnc2c1ncn2[C@@H]1O[C@@H]2COP(O)(=S)O[C@H]2[C@H]1O (stereo not given in full)	/	.	/	/	/	.
CC(NC(=O)c1cc(F)ccc1F)c1nnc2n1CCN(Cc1ccc(-c3ccccc3)cc1)CC2 (stereo not given)	/	?	/	/	/	.[9.04 µM]
